Source: PubChem BioAssay (National Center for Advancing Translational Sciences (NCATS))
A selection: hits, their analogues and other compounds. The true share with any hit is near 18%.
LDHA inh: qHTS assay for inhibitors of human lactate dehydrogenase; AID 1347041, 2019; purified LDHA, NADH/diaphorase-resazurin fluorescence; active compounds read low; activity change, % (values are at about 110 or 230 µM); 0.15% of 480,000 active; in the data active means activity change below about -30%; inconclusive means mostly about -25% to -30%;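 further: plate controls were DMSO wells for no effect and wells without enzyme for full effect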
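Remaining NADH was detected by diaphorase (0.133 mg/mL) converting 37 µM resazurin to fluorescent resorufin, read at 0 and 20 minutes. The preceding 5-minute room-temperature reaction used 2 nM LDHA, 0.2 mM sodium pyruvate and 0.06 mM NADH at pH 7.4.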
DT40 TDP1 no CPT: qHTS for Inhibitors of human tyrosyl-DNA phosphodiesterase 1 (TDP1): qHTS in cells in absence of CPT | AID 686978, 2013 | Potency, µM (titrated, usually from 46.2 µM), inactives show at the highest dose activity change, negative = growth inhibition, actives largely listed as inhibitors | DT40 Tdp1-/- hTDP1 cells, no CPT, ATP luminescence, 48 h | 15% of 420,000 active; further: potency means the concentration at half of the fitted maximal effect; nearly all actives have a fitted effect of over 55% in size
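Growth kinetics read by CellTiter-Glo luminescence after ≥48 hr at 37 °C. Cells: DT40 Tdp1-/- stably carrying human TDP1, 400 per well, compound exposure in the absence of CPT (DMSO vehicle).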
VP16 counter: VP16 counterscreen qHTS for inhibitors of ROR gamma transcriptional activity; 3.5% of 310,000 active; Drosophila S2 Gal4-VP16 UAS-luciferase, luminescence, 20 h; Potency, µM (series often up to 53.6 µM), for inactives: at the highest dose activity, negative = inhibition, usual class: inhibitors;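 further: Gal4-VP16 expression switched on by copper sulfate through the metallothionein promoter; potency means the concentration at half of the fitted maximal effect; nearly all actives have a fitted effect of over 50% in size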
TDP1 cell CPT: qHTS for Inhibitors of human tyrosyl-DNA phosphodiesterase 1 (TDP1): qHTS in cells in presence of CPT; chicken DT40 Tdp1-/-;hTDP1 cells + 20 nM CPT, ATP luminescence, 48 h; Potency, µM (series often up to 46.2 µM), inactives show top-dose activity change, negative = growth inhibition, usual class: inhibitors; 12% of 420,000 active; AID 686979, 2013; further: potency means the concentration at half of the fitted maximal effect; nearly all actives have a fitted effect of over 55% in size
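Chicken DT40 Tdp1-/- cells stably complemented with human TDP1 were seeded at 400 cells/well in medium containing 20 nM camptothecin, exposed to pin-transferred compounds, and grown at 37 °C for at least 48 hr. Viability was read as ATP luminescence.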
IL-1B inflam inh: qHTS for Inhibitors of Inflammasome Signaling: IL-1-beta AlphaLISA Primary Screen. 4.7% of 360,000 active. activity change, % at 57.5 µM. THP-1 LPS/ATP IL-1B secretion, AlphaLISA, 16 h; active compounds read low. AID 743279, 2014; in the data active means activity change below about -50%; inconclusive means mostly about -30% to -49%
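THP-1 cells pretreated 1 hr with compounds (up to 57.5 uM final), then stimulated with LPS (250 ng/mL final) plus ATP (1.25 mM final); secreted IL-1B measured by AlphaLISA after 16 hr, decreased signal indicating inhibition.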
RORg inh: qHTS for inhibitors of ROR gamma transcriptional activity | Nuclear receptor ROR-gamma (Mus musculus), P51450 | 5.4% of 310,000 active | Drosophila S2 Gal4-RORgamma UAS-luciferase reporter, 20 h | Potency, µM (titrated, usually from 53.6 µM), for the others: at the highest dose activity change, negative = inhibition, hits mostly inhibitors; further: potency means the concentration at half of the fitted maximal effect; nearly all actives have a fitted effect of over 60% in size
Target sequence (P51450 whole entry, looked up, the tested form may be a part): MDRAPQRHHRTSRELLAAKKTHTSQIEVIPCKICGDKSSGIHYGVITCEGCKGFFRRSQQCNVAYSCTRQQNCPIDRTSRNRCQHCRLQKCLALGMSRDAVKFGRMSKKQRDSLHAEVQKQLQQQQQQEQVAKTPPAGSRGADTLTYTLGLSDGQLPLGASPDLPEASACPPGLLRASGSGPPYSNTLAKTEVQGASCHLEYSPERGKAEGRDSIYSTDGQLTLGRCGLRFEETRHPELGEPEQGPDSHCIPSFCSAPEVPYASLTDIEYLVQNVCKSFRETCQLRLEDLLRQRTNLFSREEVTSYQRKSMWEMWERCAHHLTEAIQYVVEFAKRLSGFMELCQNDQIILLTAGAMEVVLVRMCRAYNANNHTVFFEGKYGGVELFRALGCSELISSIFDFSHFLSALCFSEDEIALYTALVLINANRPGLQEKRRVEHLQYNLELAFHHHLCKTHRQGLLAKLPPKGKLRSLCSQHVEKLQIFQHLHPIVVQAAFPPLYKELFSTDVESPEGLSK
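Compounds are pin-transferred onto Drosophila Schneider cells expressing a copper-inducible Gal4–ROR gamma transactivation domain fusion. After 1 hr, copper sulfate is added to 700 uM final; luciferase is read 20 hr later.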
The depositor's hits bear a star; u = inconclusive; x = not tested or not shown. Unless noted, the call rests on the fitted dose curve; in most records, active means well fitted curve in the direction sought with a large enough effect; inconclusive means small, poorly fitted or top-dose-only effect, or another doubt; inactive means no such curve, though single readings can be large; an effect the other way counts as inactive or inconclusive. Unless noted, on the % scale 0 is the no-effect control and ±100 the full control effect.

SMILES	LDHA inh	DT40 TDP1 no CPT	VP16 counter	TDP1 cell CPT	IL-1B inflam inh	RORg inh
O=S(=O)(c1ccc(OCC(O)CNC23CC4CC(CC(C4)C2)C3)c(Cl)c1)N1CCOCC1 (stereo unspecified)	-4	16µM*	-9%	u	-78*	u
COc1ccc(-c2nc3ccccc3n2Cc2ccc(C(C)C)cc2)cc1	5	x	x	x	x	x
O=C(OC(C(=O)NC1CC1)c1ccccc1)c1n[nH]c(=O)c2ccccc12 (stereo unspecified)	-2	x	x	x	x	x
C=CC[C@H](CC(=O)OC(C)(C)C)C(=O)OC[C@@H]1CCCN1C(=O)[C@H](CC=C)CC(=O)N[C@H](CO)Cc1ccccc1	6	u	x	26µM*	-29	x
CC1CCN(CC[S-])CC1.O.O.[Cl][Pt]	-4	1.6µM*	x	1.3µM*	x	x
CCc1ccc2nc(-c3ccccc3C)cc(C(=O)O)c2c1	-3	x	x	x	x	x
O=C(Nc1ccccc1C(=O)N1CCN(c2cccc(Cl)c2)CC1)C1=CSCCO1	-9	21µM*	0%	11%	-14	19%
COc1ccc(S(=O)(=O)Oc2ccc3c(c2)O/C(=C\c2cc(OC)ccc2OC)C3=O)cc1	7	x	x	x	x	x
CCOC(=O)c1c(NC(=O)CS(=O)(=O)c2cn(CC)c3ccccc23)sc2c1CCCCC2	1	u	11%	21µM*	27	u
CCn1nc(-c2ccccc2)c(-c2ccccc2)c(C(=O)Nc2ccccc2C#N)c1=O	-3	12µM*	x	18µM*	x	x
O=C(c1cccc2ccccc12)N1CCCCC1	0	-18%	x	0%	6	x
NS(=O)(=O)c1ccc(N/N=C/c2ccc(Cl)cc2Cl)c([N+](=O)[O-])c1	-2	x	x	x	x	x
COc1ccc(Cl)cc1NC(=O)CN1C(=O)CSc2ccc(S(=O)(=O)N3CCCC3)cc21	0	23µM*	x	16µM*	x	x
O=C(c1cc(-c2ccc(Cl)cc2)n(-c2cc(Cl)ccc2Cl)n1)N1CCOCC1	0	u	u	u	17	u
CC1CCCC(NC(=S)Nc2ccc(SC(F)F)cc2)C1C (stereo unspecified)	-1	u	5µM*	u	-1	0.5µM*
CCCNC(=O)C1(C)CCN1C(=O)Cc1ccc(C(C)(C)C)cc1 (stereo unspecified)	-5	15µM*	x	u	42	x
C=C(C)CN(CC)C(=O)CN1CCC(C(=O)NCCCO)CC1	-9	x	x	x	x	x
O=C1[C@H](Cc2ccccc2)NCC=CC[C@H](c2ccc(Cl)cc2)N1Cc1ccccc1	2	u	x	u	-52*	x
COc1cccc(Nc2ccc3cc(S(=O)(=O)N4CCC(C)CC4)ccc3n2)c1	2	15µM*	x	u	x	x
CCOC(=O)c1c(NC(=O)c2ccoc2C)sc2c1CCCCC2	5	x	x	x	x	x
Cc1ccc2c(c1)CCCN2C(=O)c1cccs1	1	-2%	-15%	-7%	17	-6%
CCCCNc1oc(/C=C/c2cccc(OC)c2)nc1C#N	-1	x	x	x	x	x
CCN(CC)c1ccc(C(=O)NNC(=O)C2CCN(c3ncnc4sc(C)c(C)c34)CC2)cc1	-8	u	x	u	-4	x
O=c1cc(N=Nc2ccc(Cl)cc2)[nH]c(=O)[nH]1	30	0.92µM*	4µM*	0.52µM*	-99*	2.5µM*
COc1ccc(CCNC(=O)Cn2c(=O)cnc3ccccc32)cc1	0	23µM*	-1%	u	67	-6%
SMILES	LDHA inh	DT40 TDP1 no CPT	VP16 counter	TDP1 cell CPT	IL-1B inflam inh	RORg inh
CC(C)(C)OC(=O)NCCCC[C@H](NC(=O)c1nc[nH]c1C(=O)NC(c1ccccc1)c1ccccc1)C(=O)OC(C)(C)C	9	u	u	15µM*	-7	10µM*
COc1ccc(-n2c(=S)[nH]c3ncccc3c2=O)cc1	-1	2%	-2%	15%	0	u
CC1CCCC(NC(=S)NCc2ccc(F)cc2)C1C (stereo unspecified)	-11	x	x	x	x	x
CCOc1ccc(S(=O)(=O)NCCO)c2ccccc12	1	x	x	x	x	x
COc1ccc2[nH]c(=O)c(CNc3ccc(C)cc3C)cc2c1	22	21µM*	27%	5.8µM*	-13	17%
O=c1c2ccccc2c(C=NCc2ccccn2)c(O)n1-c1ccccc1Cl	-3	-22%	u	-3%	1	11µM*
Cc1cccc(CN2CCCN(c3cccc(C(=O)NCc4ccc5c(c4)OCO5)c3)C2=O)c1	5	x	x	x	x	x
CCCCn1nc(C(=O)Nc2nc(-c3cc(F)ccc3F)cs2)c2ccccc2c1=O	-2	x	x	x	x	x
C=CCOc1ccc(/C=C/C(=O)c2ccc(C#N)cc2)cc1	5	x	x	x	x	x
COC(=O)CCOc1ccc(S(=O)(=O)Nc2ccc(OC)c(Cl)c2)cc1	3	x	x	x	x	x
CCN(CC)c1ccc(NS(=O)(=O)c2cc(C)cc(C)c2)cc1C(=O)O	7	x	x	x	x	x
CCc1ccc(C(=O)NNc2ccc(Cl)cc2)cc1	2	-17%	-8%	-9%	-23	31%
Cc1ccc(S(=O)(=O)N2CCN(C(=O)CNc3cccc(Cl)c3Cl)CC2)cc1	8	x	x	x	x	x
CCCc1ccc2oc(C(=O)N(Cc3ccncc3)CC3CCCO3)c(C)c2c1 (stereo unspecified)	1	18µM*	0%	u	-85*	-37%
